Only some compounds are listed: those with a hit (about 2.4% of all), similar ones and a draw of the others.
SENP8 block-1: SENP8 protease inhibition. purified SENP8, Z-RLRGG-aminoluciferin cleavage, luminescence. inhibition, % at 10 µM. hit rate 1.2% among 330,000. AID 2540; in the data active = inhibition above about 50%
Target sequence (Q96LD8 whole entry, looked up): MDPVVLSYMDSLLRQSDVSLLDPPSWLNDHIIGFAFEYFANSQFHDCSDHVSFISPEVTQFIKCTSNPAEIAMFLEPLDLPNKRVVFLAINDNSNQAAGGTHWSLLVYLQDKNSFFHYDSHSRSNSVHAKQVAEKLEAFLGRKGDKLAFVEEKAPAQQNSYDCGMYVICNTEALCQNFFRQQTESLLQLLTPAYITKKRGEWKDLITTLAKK
SENP8 block-2: blocks human SENP8 cleavage of Nedd8 substrate; hit rate 0.64% among 360,000; recombinant SENP8, Nedd8 substrate fluorescence; inhibition, % at 20 µM; Q96LD8; in the data active = inhibition mostly above about 40%, no sharp cut-off; inactive = mostly below about 27%
Platelet DG rel: platelet dense granule release activity; inhibition, %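 (compounds screened at 7.5 µM in platelet-rich plasma)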; hit rate 0.22% among 300,000; human platelet-rich plasma, SFLLRN dense granule ATP release, luminescence;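 active = mean replicate score, as percent of positive control, at or above 50; inconclusive = mean below 50 but at least one replicate at or above 50; inactive = mean and every replicate below 50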
SENP6 block: SENP6 protease inhibition; Q9GZR1; Recombinant SENP6 catalytic domain, aminoluciferin luminescence; inhibition, % at 10 µM; hit rate 1.8% among 330,000;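 active = inhibition above about 50% at the single tested dose, limit read from the data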
SENP7 inh: inhibitors of human SENP7 protease. Q9BQF6. recombinant SENP7, Z-RLRGG-aminoluciferin luminescence, 40 min. inhibition, % at 5 µM. hit rate 1.5% among 330,000. AID 434973;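 active = inhibition above about 50% at the single test dose, limit read from the data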
SENP8 conf: confirmation of human SENP8 protease inhibitors. inhibition, % at 12.5 µM. hit rate 40% among 6,200. shares compounds with SENP7 inh. Recombinant SENP8, Z-RLRGG-aminoluciferin luminescence, 60 min;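 active = mean inhibition across replicates above about 50%, limit read from the data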
SENP6 confirm: human SENP6 inhibition, confirmed; shares compounds with SENP7 inh; recombinant SENP6, Z-RLRGG-aminoluciferin luminescence; inhibition, % at 12.5 µM; hit rate 58% among 6,200; AID 488915
SENP7 conf: confirmation of human SENP7 protease inhibitors. shares compounds with SENP7 inh. recombinant SENP7, Z-RLRGG-aminoluciferin luminescence, 40 min. inhibition, % at 12.5 µM. hit rate 69% among 6,200
Casp3 select: selectivity test for SENP inhibitors: human caspase-3 inhibition. hit rate 60% among 6,200. AID 488918. shares compounds with SENP7 inh. inhibition, % at 12.5 µM. purified caspase-3, Z-DEVD-aminoluciferin luminescence, 60 min;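 active = mean inhibition above about 50%, limit read from the data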
Target sequence (P42574 28-227 limits assumed): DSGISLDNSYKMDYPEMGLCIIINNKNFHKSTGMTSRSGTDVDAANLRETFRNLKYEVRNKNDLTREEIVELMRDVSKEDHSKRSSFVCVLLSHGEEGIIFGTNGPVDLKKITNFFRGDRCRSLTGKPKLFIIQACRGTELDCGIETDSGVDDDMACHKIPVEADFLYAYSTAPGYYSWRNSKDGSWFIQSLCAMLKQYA
SENP luc ctr: counter-screen for SENP inhibitors: luminescence interference; shares compounds with SENP7 inh; Pre-incubated SENP8/Z-RLRGG-aminoluciferin, luciferase luminescence interference; inhibition, % at 12.5 µM; hit rate 39% among 6,200; AID 488919;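 active = mean inhibition above about 50% when retested at one dose, limit read from the data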
A number is an active result; i = inactive; ? = inconclusive; nt = no result given.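 Rule for the calls, unless noted: active = mean inhibition above about 50% in the one-dose retest (limit read from the data); inactive = the rest.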

SMILES | SENP8 block-1 | SENP8 block-2 | Platelet DG rel | SENP6 block | SENP7 inh | SENP8 conf | SENP6 confirm | SENP7 conf | Casp3 select | SENP luc ctr
Cc1cc(NC(=O)COC(=O)c2ccccc2Cl)no1 | i | i | nt | i | i | nt | nt | nt | nt | nt
Nc1ncnc2c1ncn2[C@@H]1O[C@H](CNS(=O)(=O)c2ccc3c(c2)CCN(C(=O)C(F)(F)F)C3)[C@@H](O)[C@H]1O | nt | i | nt | nt | i | nt | nt | nt | nt | nt
O=C1/C(=N\S(=O)(=O)c2cccs2)C([n+]2ccc(CCCc3ccccc3)cc2)=C([O-])c2ccccc21 | i | i | i | 59.7 | i | i | i | i | i | i
COc1cc(/C=N/N2CCCCC2)cc([N+](=O)[O-])c1O | i | i | i | i | i | nt | nt | nt | nt | nt
O=C(N=c1nc2ccccn2s1)c1ccccc1 | 59 | i | i | 94 | 96 | 54 | 59 | 66 | 54 | i
CCOCC(=O)Nc1ccc2c(c1)N(S(=O)(=O)c1cccs1)CCC2 | i | i | i | i | i | nt | nt | nt | nt | nt
CCN1C[C@@H]2[C@@H]3C(=O)N(C)C(=O)[C@@H]3[C@](C)(C1=O)N2C(=O)c1ccc(C)cc1 | nt | i | nt | nt | nt | nt | nt | nt | nt | nt
CC(C)NC1=C(Cl)C(=O)c2ccccc2C1=O | i | 52 | i | 56 | i | i | i | i | i | i
Cc1cc(C)c[n+](C2=C([O-])c3ccccc3C(=O)/C2=N\S(=O)(=O)c2cccs2)c1 | i | 75.0 | i | 54.8 | i | i | 58.9 | i | i | i
CCCCn1c(N)c(N(CCC(C)C)C(=O)COC(=O)Cc2ccc(Cl)cc2)c(=O)[nH]c1=O | nt | i | nt | nt | nt | nt | nt | nt | nt | nt
Cc1oc(-c2ccc(Cl)cc2)cc1C(=O)O | 97.1 | i | i | 96.3 | 94.2 | 98.7 | 99.7 | 102.2 | 92.3 | 90.8
Cc1cc2cc3c(cc2nc1SCC(=O)N1c2ccccc2CC1C)OCO3 (configuration not stated) | i | i | i | i | i | nt | nt | nt | nt | nt
CC(C)[C@H](NC(=O)N1c2ccccc2NC(=O)[C@@H]1C(C)C)C(=O)N[C@@H](C(=O)O)c1ccccc1 | i | i | i | i | i | nt | nt | nt | nt | nt
COc1ccc(N=Cc2nc(-c3ccccc3)oc2OC(=O)c2ccccc2)cc1 | i | i | i | 54.1 | 56.1 | i | i | i | 62.2 | i
CC(Sc1ncccn1)C(=O)N1CCc2ccccc21 (configuration not stated) | i | i | nt | i | i | nt | nt | nt | nt | nt
CSc1cccc(NC(=O)Nc2ccccc2C(N)=O)c1 | 64 | i | i | 77 | 78 | i | 64 | 87 | 63 | i
CCOc1ccc(-c2nnc(-c3cccs3)o2)cc1 | 73 | i | i | i | 85 | i | 62 | 60 | 72 | i
c1csc(-c2csc(-c3cccs3)n2)c1 | i | i | i | i | 55 | i | 60 | 82 | i | i
O=C(Nc1ccccc1F)c1ccc2snnc2c1 | i | i | i | 51 | i | i | i | 65 | 72 | i
Cc1cccc(NC(=O)c2cc(-c3cc(C)cc(C)c3O)n[nH]2)c1 | i | i | i | i | i | nt | nt | nt | nt | nt
CC(=O)Nc1cccc(-c2csc(Nc3cc(C)ccn3)n2)c1 | i | i | i | i | i | nt | nt | nt | nt | nt
c1ccc(-c2noc(C3CCCCC3)n2)nc1 | i | i | i | 59 | 55 | i | 50 | 83 | 79 | i
Cc1ccc(C)c(Cn2c(=O)n(C)c(=O)c3sccc32)c1 | i | i | i | i | i | nt | nt | nt | nt | nt
COc1cc(/C=C/c2ccc3cccc(O)c3n2)cc(OC)c1OC | i | i | i | i | i | nt | nt | nt | nt | nt
COc1ccc(N2CCN(c3n[nH]c(N)n3)CC2)cc1 | i | i | i | i | i | nt | nt | nt | nt | nt
SMILES | SENP8 block-1 | SENP8 block-2 | Platelet DG rel | SENP6 block | SENP7 inh | SENP8 conf | SENP6 confirm | SENP7 conf | Casp3 select | SENP luc ctr
CN(CC(=O)Nc1cccc(F)c1)CC(=O)Nc1ccccc1[N+](=O)[O-] | i | i | nt | i | i | nt | nt | nt | nt | nt
COc1ncnc2c1ncn2CCCNCc1ccc2c(c1)OCO2 | nt | i | nt | nt | nt | nt | nt | nt | nt | nt
O=[N+]([O-])c1ccccc1C(=Nc1ccccc1)c1c(O)cc(O)cc1O | nt | i | nt | nt | nt | nt | nt | nt | nt | nt
O=C(CN1CCC(n2nnc3cc(F)ccc32)CC1)NCCc1nc2ccccc2[nH]1 | i | i | i | i | 52 | i | i | i | i | i
COc1ccc2c(CC(=O)OCC(=O)Nc3cccc(C)c3)coc2c1 | i | i | nt | i | i | nt | nt | nt | nt | nt
Oc1ccc(-c2csc(Nc3ccccn3)n2)c(O)c1 | i | i | i | 71.2 | i | 52.8 | 67.5 | 89.1 | i | 81.5
CC1(C(=O)NCc2ccccc2Br)CCN1C(=O)CCc1ccc(Cl)cc1Cl (configuration not stated) | nt | i | nt | nt | nt | nt | nt | nt | nt | nt
COc1ccc(-c2ccc(NC(=O)c3ccco3)cc2)nn1 | 90 | i | i | 91 | 94 | 90 | 90 | 99 | 96 | 68
COc1ccc(OCC(=O)Nc2cccc(-c3nc4ccccc4[nH]3)c2)cc1 | 61 | i | i | 74 | 76 | 77 | 76 | 92 | 58 | 79
Cc1c(C(=O)Nc2ccccc2)csc1-c1ccccc1 | 60 | i | i | 57 | 95 | i | i | 84 | i | i
Cc1cn(CC(=O)NCC(C)c2ccccc2)c(=O)[nH]c1=O (configuration not stated) | nt | i | nt | nt | nt | nt | nt | nt | nt | nt
CN(CC(=O)Nc1ccccc1Cl)C(=O)COC(=O)c1ccc([N+](=O)[O-])s1 | 69 | i | nt | 70 | i | 78 | 85 | i | i | i
O=C(CNC1CCCC1)Nc1ccc(S(=O)(=O)N2CCCCC2)cc1 | i | i | i | i | i | nt | nt | nt | nt | nt
Cc1ccc(S(=O)(=O)N2CCC(C(=O)N3CCc4ccccc43)CC2)cc1C | i | i | nt | i | i | nt | nt | nt | nt | nt
CCC1CSC(=Nc2ccc(C)cc2)N1C(=O)CN1C(=O)NC2(CCCC2)C1=O (configuration not stated) | i | i | i | i | i | nt | nt | nt | nt | nt
O=C(O)c1ccc(-c2ccc(OS(=O)(=O)c3ccccc3F)cc2)cc1 | i | i | i | 57 | i | i | i | 60 | i | i
Cn1c(CSc2nc3ccccc3s2)nnc1SCC(=O)NCCN1CCOCC1 | i | i | i | i | 76 | i | i | i | i | i
COCCN1CCN(C(=O)C2CCC(=O)N(CCc3cccc(F)c3)C2)CC1 (configuration not stated) | i | i | i | i | i | nt | nt | nt | nt | nt
Clc1ccc(-n2ncc3c(N4CCCCCC4)ncnc32)cc1 | 86 | i | i | 94 | 91 | i | 53 | 72 | 57 | i
Clc1ccc(Cl)c(-c2nc(-c3ccncc3)no2)c1 | i | i | i | i | i | nt | nt | nt | nt | nt
COc1ccccc1CNC(=O)COc1ccccc1C(=O)c1cnn(-c2ccccc2)c1 | i | i | nt | 51 | i | i | i | 61 | i | i
C[C@H](NC(=O)C1CCN(S(=O)(=O)c2ccccc2)CC1)C(=O)NCc1ccc(Cl)c(Cl)c1 | i | i | i | i | i | nt | nt | nt | nt | nt
CC1CCN(c2ccccc2NC(=O)c2ccc([N+](=O)[O-])o2)CC1 | i | i | i | i | i | nt | nt | nt | nt | nt
